MbtI inh – blocks the Mycobacterium tuberculosis siderophore enzyme MbtI; purified MbtI enzyme, fluorescence intensity read-out; inhibition, % (concentration not given with the values); AID 493033; P9WFX0; 0.89% of 100,000 active; in the data active means inhibition mostly above about 56%, no sharp cut-off; inactive means mostly below about 77%
Mtb MenB inh – inhibitors of Mycobacterium tuberculosis MenB enzyme. MenB enzyme assay, absorbance read-out. inhibition, % (test concentration not listed). P9WNP5. 0.43% of 100,000 active; in the data active means inhibition above about 21%, passing the limit was not always enough
Target sequence (P9WNP5 whole entry, looked up): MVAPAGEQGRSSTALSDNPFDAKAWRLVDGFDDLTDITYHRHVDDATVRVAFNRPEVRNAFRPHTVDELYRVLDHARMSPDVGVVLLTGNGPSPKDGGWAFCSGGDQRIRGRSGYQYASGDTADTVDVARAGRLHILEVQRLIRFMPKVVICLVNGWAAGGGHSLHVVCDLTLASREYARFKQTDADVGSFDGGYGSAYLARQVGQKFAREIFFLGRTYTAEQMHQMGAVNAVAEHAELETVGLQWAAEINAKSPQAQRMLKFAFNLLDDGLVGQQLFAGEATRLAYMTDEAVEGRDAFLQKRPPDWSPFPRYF
AID504770 – E. coli YBA685 growth inhibition, screen for V. cholerae RctB inhibitors | 0.27% of 130,000 active | AID 504770 | E. coli YBA685 rctB-dependent plasmid, OD600 growth, 3 h; active compounds read low | z-score (concentration not given with the values); in the data active means z-score below about -2, passing the limit was not always enough
Polio RdRp inh – poliovirus RNA polymerase inhibition | % elongation, % (compound at 16.7 µg/mL) | P03300 | poliovirus polymerase elongation, fluorescence polarization; active compounds read low | 0.66% of 150,000 active; in the data active means % elongation below about 90%
An asterisk follows results filed as active; . = not tested or not shown. Hits are enriched below; roughly 1.4% of the tested compounds scored in any of these assays.

SMILES | MbtI inh | Mtb MenB inh | AID504770 | Polio RdRp inh
CC(=O)c1c(CC(=O)O)[nH]n(-c2nc3ccccc3s2)c1=O | 60* | -16 | 1.9 | 101
Cc1cc(C)c2nc(N3CCC(C(=O)N4CC(C)CC(C)C4)CC3)sc2c1 (stereo unspecified) | -6 | 4 | -0.75 | 103
CN(C)CCNc1ncnc2sc(-c3ccccc3)cc12 | 106 | -9 | -1.1 | 87*
OCc1nc2ccccc2n1Cc1ccccc1Cl | -3 | -16 | -0.55 | 102
CCOC(=O)c1nn(-c2ccc(OC)cc2)c(=O)c2c(N)scc12 | 54* | -4 | 0.15 | 97
O=S(=O)(c1cccc(Cl)c1Cl)N1CCOCC1 | -6 | 33* | 0.95 | 100
Cc1ccc(-c2cn3c(=S)[nH]nc3s2)cc1 | 98* | -51 | 0.25 | 100
O/N=c1/sc2ccccc2n1CCS | 69* | 15 | -0.3 | 99
C=CCn1c(C)c(/C=C/C2=CCN(C)CC2)c2ccccc21 | 79 | -168 | -0.5 | 78
O=C1CSc2ccccc2N1Cc1n[nH]c(=S)n1Cc1ccccc1 | 56* | -30 | -0.4 | 99
COc1ccc(C(NC(=O)C(C)C)c2ccc3cccnc3c2O)cc1OC (stereo unspecified) | -10 | . | -0.2 | .
Cn1ncc(C(C#N)c2nc3ccccc3s2)c(Cl)c1=O (stereo unspecified) | 57* | -266 | -0.75 | 140
Cc1ccc(C2=NS(=O)(=O)N(C)C(C(=O)Nc3sc4c(c3C(N)=O)CCCC4)=C2)cc1 | 58* | -67 | -0.15 | 94
C=CCNC(=O)CN1C(=O)c2ccccc2S1(=O)=O | -10 | 8 | -0.35 | 101
OCC#CCSc1nc2ccccc2o1 | 3 | 39* | 0.95 | 101
O=c1[nH]c(SCc2ccccc2)nc2c1CCCC2 | . | . | . | 111
FC(F)(F)c1cccc(N2CCN(C(=S)Nc3ccc4c(c3)OCO4)CC2)c1 | 3 | -35 | 0.95 | 99
CCC1CCCCN1C(=O)c1cc2ccccc2oc1=O (stereo unspecified) | . | -8 | -0.85 | 59*
CC(C)N=C(NC#N)NC(C)C | 6 | 11 | -0.6 | 104
NC(=O)Cn1cnc2sc3c(c2c1=O)CCC3 | . | -24 | -0.25 | 90*
CCN(CC)c1ccc(NC(=S)Nc2ccc(S(N)(=O)=O)cc2)cc1 | 63* | -19 | -0.25 | 102
CCC(=O)C1=C(c2ccccc2)N(C(=O)CC)n2cnnc2S1 | -9 | -17 | -1.5 | 104
O=C(CSc1nc2c(c(=O)[nH]1)CSC2)c1ccc(Cl)cc1 | 82* | 2 | -0.65 | 101
CN(C)c1nc(-c2ccccc2)c(CC(=O)O)s1 | 15 | 12 | 0 | 92
O=S1(=O)CCC(NC(=S)SCCOc2ccccc2OCCO)C1 (stereo unspecified) | 0 | 19 | -3* | 100
SMILES | MbtI inh | Mtb MenB inh | AID504770 | Polio RdRp inh
Cc1cc(C)c2c(-c3ccccc3)[nH]nc2n1 | -57 | . | -0.85 | .
CN(C)c1ccc(/C=N/c2nc3ccccc3n2Cc2ccc(Cl)cc2)cc1 | -1 | -47 | -0.45 | 110
COc1ccc(-n2cc(C(=O)NC(C)CCc3ccco3)c3ccccc3c2=O)cc1 (stereo unspecified) | -68 | -30 | 1.6 | 106
Cc1ccc(Nc2nn(CN3CCOCC3)c(=S)s2)cc1 | 90* | -37 | -1 | 102
Nc1nnc2cc(C(=O)c3cc(F)ccc3O)cnn12 | 3 | -15 | 0.45 | 96
O=c1c2ccccc2n2c(=S)[nH]nc2n1-c1ccccc1 | 94* | -26 | -0.85 | 89*
CCn1cc(C(=O)O)c(=O)c2cnc(N3CCN(C(=S)NCc4ccccc4)CC3)nc21 | -4 | -18 | -3.4* | 102
Cc1cc(C)c(C#N)c(=O)[nH]1 | 99 | -19 | 0.95 | 111
Cc1nc2nc(SCC(=O)Nc3ccccc3C(F)(F)F)nn2c(C)c1Cc1ccccc1 | -8 | 1 | -1.7 | 105
CNC(=O)c1sc(=S)n(-c2ccccc2)c1N | 66* | -14 | 1 | 100
N#Cc1nc(Cl)ccc1Cl | 3 | 11 | -0.25 | 100
CC(C)CNC(=O)c1ccccc1S(=O)(=O)N1CCCCC1 | 94* | -23 | -0.95 | 115
Cc1ccc(/C(N)=N\O)n1C | . | 52* | 1.6 | 102
COC(=O)c1cccc2[nH]ncc12 | 109 | -3 | -0.05 | 101
COc1ccc(-n2nc3c(N4CCCC(C(=O)NCc5ccc(C)cc5)C4)nnc(C)c3c2C)cc1 (stereo unspecified) | . | . | . | 89*
CCn1c(CCC(=O)O)nc2cc(S(N)(=O)=O)ccc21 | 92 | -65 | -2 | 64*
C=CCN1C(=O)/C(=C\c2ccc(OC)cc2)C(=O)NC1=S | 95* | -160 | -0.8 | 99
CCn1cc(C(=O)O)c(=O)c2cc(F)c(N3CCN(C(=S)Nc4ccc5c(c4)OCO5)CC3)cc21 | -11 | -8 | -3* | 99
O=C(CC(SC1CCCCC1)C(=O)O)c1ccc(Br)cc1 (stereo unspecified) | . | -13 | 1.2 | 102
O=C(O)c1ccc2c(c1)CCCN2 | . | . | 0.75 | .

Source: PubChem (ICCB-Longwood Screening Facility, Harvard Medical School)
